Measured values reported in PubChem BioAssay AID1053127 (Broad Institute, 2014).
Potency and affinity values are given separately. Values without a mark were called inactive.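 Rule for the calls: active = compounds whose fitted curve of lowered CTGF expression reaches half effect within a set concentration limit; inconclusive = flat moderate drop in CTGF, or unreliable curve fit; inactive = the rest.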

assay: CTGF mRNA reduction under YAP1 overexpression, dose response, mechanism study for YAP1 pathway inhibitor project, DLD1 cells, RT-qPCR, cherry-pick (AID 1053127); details: DLD1 YAP1-overexpressing, 24 h; series mostly up to 26 µM; CTGF fold change (delta-delta-Ct), lower = inhibition: at the top concentration

Compound | CTGF fold change (delta-delta-Ct), lower = inhibition
COc1ccc([C@H]2C/C=C\C[C@@H](c3ccc4c(c3)OCO4)NC(=O)[C@@H](c3ccccc3)CC(=O)N2)c(OC)c1 | 2.27 unspecified
O=C(c1cccc(F)c1)N1CCCCN2[C@@H](CO)[C@H](c3ccc(C#CC4(O)CCCC4)cc3)[C@@H]2C1 | 0.713 unspecified
O=C(Nc1cccc(F)c1)N1CCCCN2[C@H](C1)[C@H](c1ccc(C#Cc3cccnc3)cc1)[C@@H]2CO | 0.942 unspecified
O=C(Nc1ccccc1)[C@@H]1[C@@H](CO)[C@@H]2Cn3c(cccc3=O)[C@H]1N2C(=O)c1ccc(F)cc1 | 0.808 unspecified
COCC(=O)N1CC[C@@H]2[C@H](CO)Nc3ccc(C#Cc4ccc(F)cc4)cc3[C@@H]21 | 0.882 unspecified
Cc1ccc(S(=O)(=O)N2CC[C@@H]3[C@H]2c2cc(-c4cccc(C(=O)N(C)C)c4)ccc2N[C@@H]3CO)cc1 | 2.06 unspecified [at 23.5 µM]
CO[C@H]1CN(C)C(=O)c2cc(NC(=O)Nc3ccccc3F)ccc2OC[C@H](C)N(CCC(F)(F)F)C[C@@H]1C | 1.03 unspecified
O=C([C@H]1[C@H](CO)[C@H]2Cn3c(ccc(-c4ccc(F)cc4)c3=O)[C@H]2N1Cc1cocn1)N1CCCCC1 | 0.918 unspecified
Cc1cccc(-c2ccc([C@@H]3[C@@H](CO)N4CCCCN(S(=O)(=O)c5ccccc5F)C[C@@H]34)cc2)c1 | 0.962 unspecified
C[C@@H]1CN([C@H](C)CO)C(=O)c2cccc(NC(=O)c3nc4ccccc4s3)c2O[C@H]1CN(C)C(=O)Nc1ccc2c(c1)OCO2 | 0.577 unspecified [at 23.5 µM]
O=S(=O)(Cc1ccccc1)N1CC2(C1)[C@H](c1ccccc1)[C@H](CO)N2CC1CCCC1 | 0.631 unspecified
CCS(=O)(=O)Nc1ccc2c(c1)C(=O)N(C)[C@H]1CC[C@H](CC(=O)N3CCN(C)CC3)O[C@H]1CO2 | 1.29 unspecified
COc1ccc2c3c([nH]c2c1)[C@H](CO)NCC31CCN(C(=O)Cc2cccnc2)CC1 | 1.14 unspecified
CC(=O)N1CCCCN2[C@@H](CO)[C@H](c3ccc(-c4ccccc4)cc3)[C@@H]2C1 | 0.666 unspecified
Cc1ccc(S(=O)(=O)N2CC[C@H]3[C@H](CO)Nc4ccc(-c5cccc(C(=O)N(C)C)c5)cc4[C@H]32)cc1 | 1.09 unspecified
CO[C@@H](CN(C)S(=O)(=O)c1ccc(C)cc1)[C@@H](C)CN([C@H](C)CO)S(=O)(=O)c1cccc(Cl)c1 | 0.886 unspecified
N#Cc1cccc(-c2ccc3c(c2)[C@@H]2[C@@H](CCN2S(=O)(=O)c2ccc(F)cc2)[C@H](CO)N3)c1 | 1.06 unspecified
COc1cccc(C#Cc2ccc3c(c2)O[C@@H](CN(C)C(=O)CN2CCOCC2)[C@@H](C)CN([C@@H](C)CO)S3(=O)=O)c1 | 1.36 unspecified
O=C(c1cccc(F)c1)N1CCCCN2[C@H](CO)[C@H](c3ccc(C#CC4(O)CCCC4)cc3)[C@@H]2C1 | 0.87 unspecified
CCCNC(=O)N1[C@H](C#N)[C@@H](c2ccc(C#Cc3cccc(F)c3)cc2)[C@@H]1CO | 3.14 unspecified
C[C@H](O)C#Cc1ccc([C@H]2[C@@H](CO)N3CCCCN(C(=O)c4ccc5c(c4)OCO5)C[C@@H]23)cc1 | 0.952 unspecified [at 23.5 µM]
CC(C)(C)[S@](=O)N1Cc2cc(C(=O)NCCc3ccncc3)nc(-c3cccc(-c4cccc(C#N)c4)c3)c2[C@@H]1CCO | 1.03 unspecified
COc1ccc(NC(=O)N(C)C[C@H]2Oc3c(NC(=O)CCCCCC(=O)Nc4ccccc4N)cccc3C(=O)N([C@H](C)CO)C[C@@H]2C)cc1 | 1.07 unspecified [at 23.5 µM]
C[C@H]1CN([C@@H](C)CO)C(=O)c2cccc(NC(=O)c3ccc(-c4nccs4)cc3)c2O[C@@H]1CN(C)C(=O)Nc1ccc(C(F)(F)F)cc1 | 0.52 unspecified
C[C@@H]1CN([C@@H](C)CO)C(=O)c2ccccc2-c2ccccc2CO[C@@H]1CN(C)S(=O)(=O)c1cn(C)cn1 | 1.32 unspecified
C[C@@H]1CC=CC[C@@H](c2cccc(Cl)c2)NC(=O)[C@H](Cc2ccccc2)N(C)C(=O)c2ccccc2O1 (mixture of isomers) | 0.763 unspecified
CC(C)NC(=O)N[C@@H]1CC[C@H](CC(=O)NCCCN(C)C)O[C@@H]1CO | 1.4 unspecified
CN1C(=O)c2cc(NS(=O)(=O)c3ccccc3F)ccc2OC[C@@H]2O[C@@H](CC(=O)NC3Cc4ccccc4C3)CC[C@@H]21 | 1.29 unspecified
CO[C@@H]1CN(C)C(=O)c2cc(NS(=O)(=O)c3ccccc3C)ccc2OC[C@@H](C)N(S(=O)(=O)c2ccccc2)C[C@H]1C | 1 unspecified
CCC(=O)N1C[C@H](C)[C@@H](OC)CN(C)C(=O)c2cc(NC(=O)Nc3ccc(Cl)cc3)ccc2OC[C@@H]1C | 1.62 unspecified
